The panel holds about 83,000 compounds, 20% with a hit somewhere; the sample as a whole holds those more often.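 In brief: 96-well plates, 48 h treatment, single concentration, percent growth endpoint.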 A number with no mark means an inactive call. Activity calls are given as the source filed them. How the source made its calls: active means growth percent below 10; inactive means the rest.

Among the data in PubChem BioAssay (NCI) are growth values, retold here.

Common to all, as to assay: NCI-60 one-dose screen, 48 h (100 = growth as untreated, 0 = no growth, -100 = all killed)
For one test, the system named is NCI-H23 lung. The following applies: 10 µM unless noted.
The next test concerns NCI-H226 lung. The following applies: 10 µM unless noted.
In another test the test system is NCI-H322M lung. The conditions noted are these: 10 µM unless noted.
A further test deals with HOP-62 NSCLC. The conditions noted are these: 10 µM unless noted.
A further test concerns NCI-H460 lung. The following applies: 10 µM unless noted.
For another test, the system named is HOP-92 NSCLC. The following applies: 10 µM.
The subject of another test is NCI-H522 lung. The following applies: 10 µM unless noted.
A further test concerns A549/ATCC NSCLC. The following applies: 10 µM unless noted.
The test system of a further test is 786-0 renal. The following applies: 10 µM unless noted.
The next test concerns COLO 205 colon. The following applies: 10 µM unless noted.
Another test concerns DU-145 prostate. The following applies: 10 µM unless noted.
A further test has as its system K-562 leukemia. The conditions noted are these: 10 µM unless noted.
In a further test the test system is MALME-3M melanoma. The conditions noted are these: 10 µM unless noted.
The test system of the next test is MDA-MB-231 breast. The conditions noted are these: 10 µM unless noted.
A further test has as its system SF-268 CNS. The following applies: 10 µM unless noted.
For another test, the system named is SF-295 CNS. The conditions noted are these: 10 µM unless noted.
Another test has as its system SF-539 CNS. The conditions noted are these: 10 µM unless noted.
The subject of the next test is UACC-257 melanoma. The conditions noted are these: 10 µM unless noted.

Turning to `Nc1ncc(-c2ccc3ncnc(N4CCc5cc(F)c(F)cc54)c3c2)cn1`, the growth in the test with NCI-H23 lung is 38.3%; in the test with NCI-H226 lung it was 29.1%; with NCI-H322M lung it was 33.1%; in the test with HOP-62 NSCLC, 13.4%; in the test on NCI-H460 lung, 18.9%; with HOP-92 NSCLC it was -7.6% (active). Moreover, the growth in the test with NCI-H522 lung was 34%; in the test with A549/ATCC NSCLC, 15.6%; with 786-0 renal, 14.2%; in the test on COLO 205 colon, 43.6%; in the test on DU-145 prostate it was 26%; in the test with K-562 leukemia it was 48.7%. For the same molecule, the growth was 17.4% in the test with MALME-3M melanoma; 26.9% in the test with MDA-MB-231 breast; 29.5% with SF-268 CNS; 20.7% in the test on SF-295 CNS; 18.9% in the test on SF-539 CNS; 45% in the test on UACC-257 melanoma.

On to `CCCCCc1ccc(S(=O)(=O)Nc2cccc(-c3csc(NC(=O)CN4CCN(C)CC4)n3)c2)cc1`, for which the growth is 95.1% with NCI-H23 lung; 93.3% in the test with NCI-H226 lung; 100% with NCI-H322M lung; 89.5% with HOP-62 NSCLC; 21.5% with NCI-H460 lung; 62.3% in the test on HOP-92 NSCLC. Also, the growth is 89.5% in the test with NCI-H522 lung; 79.7% in the test on A549/ATCC NSCLC; 63.8% in the test on 786-0 renal; 31% in the test with COLO 205 colon; 82.4% in the test on DU-145 prostate; 7.06% (active) in the test with K-562 leukemia. The growth is 45.7% with MALME-3M melanoma; 74.2% in the test on MDA-MB-231 breast; 78.4% in the test on SF-268 CNS; 104% in the test with SF-295 CNS; 82.9% in the test with SF-539 CNS; 93% in the test on UACC-257 melanoma.

`O=C1[C@@H]2Cc3c([nH]c4ccccc34)[C@H](c3c(Cl)cccc3Cl)N2C(=O)CN1C1CCN(CC2CCCCC2)CC1`: the growth is 91.3% with NCI-H23 lung; 85.9% in the test with NCI-H226 lung; 83.5% in the test with NCI-H322M lung; 104% in the test with HOP-62 NSCLC; 12.7% with NCI-H460 lung; 64.8% in the test on HOP-92 NSCLC. Besides, the growth in the test on NCI-H522 lung is 24.1%; with A549/ATCC NSCLC it was 64.4%; in the test with 786-0 renal it was 46.6%; in the test on COLO 205 colon, 96.2%; in the test on DU-145 prostate it was 34.4%; in the test with K-562 leukemia, 1.73% (active). The growth in the test with MALME-3M melanoma is 80.6%; in the test on MDA-MB-231 breast it was 50%; in the test with SF-268 CNS it was 75.2%; in the test on SF-295 CNS, 105%; in the test on SF-539 CNS, 68.8%; in the test with UACC-257 melanoma it was 91.4%.

As for `CC1(C)CC[C@]2(CN)CC[C@]3(C)C(=CC[C@@H]4[C@@]5(C)CCCNC(C)(C)[C@@H]5CC[C@]43C)[C@H]2C1`, the growth in the test with NCI-H23 lung was 104%; in the test on NCI-H226 lung it was 105%; in the test with NCI-H322M lung, 99%; with HOP-62 NSCLC it was 93.9%; in the test with NCI-H460 lung, 99.5%; with HOP-92 NSCLC it was 81.2%. Also, the growth with NCI-H522 lung was 105%; in the test on A549/ATCC NSCLC, 92.2%; in the test with 786-0 renal, 92.8%; in the test with COLO 205 colon it was 109%; in the test with DU-145 prostate, 109%; in the test with K-562 leukemia it was 3.16% (active). The growth in the test on MALME-3M melanoma is 102%; with MDA-MB-231 breast, 106%; with SF-268 CNS, 98.6%; with SF-295 CNS it was 104%; with SF-539 CNS, 99.7%; in the test with UACC-257 melanoma, 117%.

On to `C=CCN(C)S(=O)(=O)/N=C1\NC(=O)NC1=C(Cl)Cl`, for which the growth with NCI-H23 lung was 37.5%; in the test on NCI-H226 lung, 89%; in the test with NCI-H322M lung, 95%; in the test on HOP-62 NSCLC, 76.5%; with NCI-H460 lung, 45.6%; in the test on HOP-92 NSCLC, -23.4% (active). For the same molecule, the growth in the test on NCI-H522 lung is -57% (active); in the test with A549/ATCC NSCLC, 103%; with 786-0 renal it was 32.2%; in the test with COLO 205 colon it was -40.8% (active); in the test on DU-145 prostate it was 72.8%; in the test with K-562 leukemia it was -3.52% (active). Also, the growth in the test with MALME-3M melanoma is -69.4% (active); in the test with MDA-MB-231 breast it was -25.5% (active); with SF-268 CNS, 32.2%; in the test with SF-295 CNS, 102%; in the test with SF-539 CNS, -23.6% (active); in the test on UACC-257 melanoma it was 57.4%.

`Cn1ccnc1C(=O)/C=C/c1ccc(CNC(=O)c2c(F)c(F)c(F)c(F)c2F)cc1`: the growth was 52.5% in the test on NCI-H23 lung; 69.5% in the test on NCI-H226 lung; 81% in the test with NCI-H322M lung; 66.5% with HOP-62 NSCLC; 7.14% (active) in the test on NCI-H460 lung; 117% in the test on HOP-92 NSCLC. The growth in the test with NCI-H522 lung was 32.1%; in the test on A549/ATCC NSCLC, 70.4%; with 786-0 renal, 28%; in the test on COLO 205 colon, 102%; with DU-145 prostate it was 17.7%; in the test on K-562 leukemia, 21.1%. Besides, the growth in the test with MALME-3M melanoma was 97%; with MDA-MB-231 breast, 30.3%; in the test with SF-268 CNS, 29.4%; in the test on SF-295 CNS it was 90.4%; with SF-539 CNS, 2.82% (active); in the test with UACC-257 melanoma it was 77%.

For the molecule `CCc1nn2c(C)cc(C)nc2c1Cc1ccc(/C=C/CN2CCN(CCOCCOCCN3CCN(C/C=C/c4ccc(Cc5c(CC)nn6c(C)cc(C)nc56)cc4)CC3)CC2)cc1`, the growth in the test on NCI-H23 lung was 26.2%; with NCI-H226 lung, 67.9%; with NCI-H322M lung, 7.19% (active); in the test on HOP-62 NSCLC it was 18.7%; with NCI-H460 lung, -63.8% (active); in the test on HOP-92 NSCLC, -5.1% (active). Further, the growth was -47.9% (active) in the test with NCI-H522 lung; 11.7% in the test with A549/ATCC NSCLC; -79.3% (active) with 786-0 renal; -48.5% (active) with COLO 205 colon; -31.6% (active) in the test with DU-145 prostate; -51.2% (active) in the test with K-562 leukemia. Further, the growth in the test on MALME-3M melanoma was -92.4% (active); with MDA-MB-231 breast, -66.2% (active); in the test with SF-268 CNS, -53.8% (active); in the test on SF-295 CNS, -52.7% (active); with SF-539 CNS, -83.7% (active); in the test on UACC-257 melanoma, -67.6% (active).

`COc1ccccc1NC1=C(Cl)C(=O)c2nc(C)ccc2C1=O`: the growth in the test with NCI-H23 lung was -8.37% (active); with NCI-H226 lung, 29.6%; in the test on NCI-H322M lung, 71.1%; in the test with HOP-62 NSCLC it was 74.1%; in the test with NCI-H460 lung it was 70.8%; in the test on HOP-92 NSCLC, -83.8% (active). The growth was -48.5% (active) with NCI-H522 lung; 101% in the test on A549/ATCC NSCLC; 9.17% (active) with 786-0 renal; 111% in the test with COLO 205 colon; -57.3% (active) with DU-145 prostate; -21.1% (active) in the test with K-562 leukemia. For the same molecule, the growth in the test with MALME-3M melanoma is -55.9% (active); in the test on MDA-MB-231 breast, -57.3% (active); in the test on SF-268 CNS it was 47.4%; in the test with SF-295 CNS, 96.6%; in the test on SF-539 CNS, 1.78% (active); in the test on UACC-257 melanoma, -82.7% (active).
